# Laboratory results from paper PMC11062922 (Nature Chemical Biology, 2023).
# Like-named read-outs stand apart in the source and are kept apart here.
# Experiments:
# Set-up in all cases: species or system human, MV4-11 + K-562 + COLO205 + SK-N-BE2 + OVCAR-8
# AURKA = details: read-out: apparent Kd; compound concentrations:100 nM and 1000 nM (sheet 'Samples'); n = 1
# AURKB = details: read-out: apparent Kd, n = 1
# DDR1 = details: read-out: apparent Kd; compound concentrations:100 nM and 1000 nM (sheet 'Samples'); n = 1
# DDR2 = details: read-out: apparent Kd; compound concentrations:100 nM and 1000 nM (sheet 'Samples'); n = 1
# FLT3 = details: read-out: apparent Kd, n = 1
# FLT4 = details: read-out: apparent Kd; compound concentrations:100 nM and 1000 nM (sheet 'Samples'); n = 1
# MET = details: read-out: apparent Kd; compound concentrations:100 nM and 1000 nM (sheet 'Samples'); n = 1
# PLK4 = details: read-out: apparent Kd; compound concentrations:100 nM and 1000 nM (sheet 'Samples'); n = 1
# RET = details: read-out: apparent Kd; compound concentrations:100 nM and 1000 nM (sheet 'Samples'); n = 1
# TGFBR2 = details: read-out: apparent Kd; compound concentrations:100 nM and 1000 nM (sheet 'Samples'); n = 1
# TNK1 = details: read-out: apparent Kd; compound concentrations:100 nM and 1000 nM (sheet 'Samples'); n = 1
# BMP2K = details: read-out: apparent Kd, n = 1
# CDKL5 = details: read-out: apparent Kd; compound concentrations: 100 nM and 1000 nM (sheet 'Samples'), CATDS: 7.5707148377712405E-2; n = 1
# GSK3A = details: read-out: apparent Kd; compound concentrations: 100 nM and 1000 nM (sheet 'Samples'), CATDS: 8.1333822841740205E-2; n = 1
# GSK3B = details: read-out: apparent Kd; compound concentrations: 100 nM and 1000 nM (sheet 'Samples'), CATDS: 7.5519353695847294E-2; n = 1
# HSPE1 = details: read-out: apparent Kd; compound concentrations: 100 nM and 1000 nM (sheet 'Samples'), CATDS: 0.31901289007405398; n = 1
# ICK = details: read-out: apparent Kd; compound concentrations: 100 nM and 1000 nM (sheet 'Samples'), CATDS: 5.8957301425707501E-2; n = 1
# JAK1 = details: read-out: apparent Kd; compound concentrations: 100 nM and 1000 nM (sheet 'Samples'), CATDS: 9.4979881318968506E-2; n = 1
# MAPK9 = details: read-out: apparent Kd; compound concentrations: 100 nM and 1000 nM (sheet 'Samples'), CATDS: 5.8843363107673401E-2; n = 1
# NUAK1 = details: read-out: apparent Kd; compound concentrations: 100 nM and 1000 nM (sheet 'Samples'), CATDS: 6.5408557388510299E-2; n = 1
# PGK1 = details: read-out: apparent Kd; compound concentrations: 100 nM and 1000 nM (sheet 'Samples'), CATDS: 0.33349072490792903; n = 1
# PKM = details: read-out: apparent Kd; compound concentrations: 100 nM and 1000 nM (sheet 'Samples'), CATDS: 6.2556323198701705E-2; n = 1
# PIK3CD = details: read-out: apparent Kd, compound concentrations: 100 nM and 1000 nM (sheet 'Samples'), n = 1
# RPS6KA4 = details: read-out: apparent Kd; compound concentrations: 100 nM and 1000 nM (sheet 'Samples'), CATDS: 0.19604885233209601; n = 1
# MAP3K1 = details: read-out: apparent Kd; compound concentrations:100 nM and 1000 nM (sheet 'Samples'); n = 1
# MAP4K5 = details: read-out: apparent Kd; compound concentrations:100 nM and 1000 nM (sheet 'Samples'); n = 1
# NUAK2 = details: read-out: apparent Kd; compound concentrations:100 nM and 1000 nM (sheet 'Samples'); n = 1
# PLK1 = details: read-out: apparent Kd; compound concentrations:100 nM and 1000 nM (sheet 'Samples'); n = 1
# STK10 = details: read-out: apparent Kd; compound concentrations:100 nM and 1000 nM (sheet 'Samples'); n = 1
# MYLK3 = details: read-out: apparent Kd; compound concentrations: 100 nM and 1000 nM (sheet 'Samples'), CATDS: 0.39880703654606497; n = 1
# TNIK = details: read-out: apparent Kd; compound concentrations: 100 nM and 1000 nM (sheet 'Samples'), CATDS: 0.27194394843596698; n = 1
# [1] = compound concentrations:100 nM and 1000 nM (sheet 'Samples')
smiles,measurement,setting,value
CN1CCN(C(=O)c2ccc(NC(=O)Nc3ccc(N(C)c4ccnc(Nc5ccc(CS(C)(=O)=O)cc5)n4)cc3)cc2)CC1.Cl [GW830263A],potency estimated from few doses,AURKA,303 nM
same,potency estimated from few doses,AURKB; [1],247 nM
same,potency estimated from few doses,DDR1,816 nM
same,potency estimated from few doses,DDR2,1150 nM
same,potency estimated from few doses,FLT3; [1],108 nM
same,potency estimated from few doses,FLT4,566 nM
same,potency estimated from few doses,MET,2330 nM
same,potency estimated from few doses,PLK4,873 nM
same,potency estimated from few doses,RET,708 nM
same,potency estimated from few doses,TGFBR2,2130 nM
same,potency estimated from few doses,TNK1,357 nM
Cc1ccc2c(c1)c(C1=C(c3cn(C)c4ccccc34)C(=O)NC1=O)cn2C [RO0317510-000],potency estimated from few doses,"BMP2K; compound concentrations: 100 nM and 1000 nM (sheet 'Samples'), CATDS: 7.6838434423815494E-2",783 nM
same,potency estimated from few doses,CDKL5,815 nM
same,potency estimated from few doses,"FLT3; compound concentrations: 100 nM and 1000 nM (sheet 'Samples'), CATDS: 9.6631146746451402E-2",449 nM
same,potency estimated from few doses,GSK3A,676 nM
same,potency estimated from few doses,GSK3B,820 nM
same,potency estimated from few doses,HSPE1,48.4 nM
same,potency estimated from few doses,ICK,1800 nM
same,potency estimated from few doses,JAK1,467 nM
same,potency estimated from few doses,MAPK9,1810 nM
same,potency estimated from few doses,NUAK1,1250 nM
same,potency estimated from few doses,PGK1,45.2 nM
same,potency estimated from few doses,PKM,1450 nM
COc1ccc(Nc2nccc(N3CCC(NC(=O)c4cccc(C#N)c4)C3)n2)cc1 (centres unmarked) [GSK1379730A],potency estimated from few doses,"AURKB; compound concentrations: 100 nM and 1000 nM (sheet 'Samples'), CATDS: 0.359402067500939",1450 nM
same,potency estimated from few doses,PIK3CD; CATDS: 0.82128719253375804,177 nM
O=C1Nc2ccccc2/C1=C1\CCc2cc(O)ccc21 [GR105659X],potency estimated from few doses,"AURKB; compound concentrations: 100 nM and 1000 nM (sheet 'Samples'), CATDS: 0.205313587385097",856 nM
same,potency estimated from few doses,"FLT3; compound concentrations: 100 nM and 1000 nM (sheet 'Samples'), CATDS: 0.27070299273409698",446 nM
same,potency estimated from few doses,PIK3CD; CATDS: 0.42834866623309398,199 nM
same,potency estimated from few doses,RPS6KA4,977 nM
C[C@@H](Oc1cc(-n2cnc3ccc(OCC4CCN(C)CC4)cc32)sc1C(N)=O)c1ccccc1C(F)(F)F [GSK326090A],potency estimated from few doses,BMP2K; [1],1900 nM
same,potency estimated from few doses,MAP3K1,1240 nM
same,potency estimated from few doses,MAP4K5,203 nM
same,potency estimated from few doses,NUAK2,411 nM
same,potency estimated from few doses,PLK1,67.7 nM
same,potency estimated from few doses,STK10,1720 nM
Nc1cccc(-c2ccc3c(N)n[nH]c3c2)c1 [GSK2193613A],potency estimated from few doses,"BMP2K; compound concentrations: 100 nM and 1000 nM (sheet 'Samples'), CATDS: 0.35520277596049099",1270 nM
same,potency estimated from few doses,MYLK3,1020 nM
same,potency estimated from few doses,TNIK,2310 nM
